Reference: ChEMBL document CHEMBL4808148, “HDAC6 screening dataset using tau-based substrate in an enzymatic assay yields selective inhibitors and activators” (2021)
In all, about 5,600 compounds went through this assay and about 390 (7%) showed an effect of 50% or more. The full list was thinned out, with strong results kept by preference. Residues, ends and D or L forms follow the SMILES beside them. *: point of attachment. PhAc = O=C(Cc1ccccc1)*

Key:
[1] = target: T1, Protein deacetylase HDAC6 (Homo sapiens) (UniProt Q9UBN7); details: at 10 µM
T1 sequence (whole entry): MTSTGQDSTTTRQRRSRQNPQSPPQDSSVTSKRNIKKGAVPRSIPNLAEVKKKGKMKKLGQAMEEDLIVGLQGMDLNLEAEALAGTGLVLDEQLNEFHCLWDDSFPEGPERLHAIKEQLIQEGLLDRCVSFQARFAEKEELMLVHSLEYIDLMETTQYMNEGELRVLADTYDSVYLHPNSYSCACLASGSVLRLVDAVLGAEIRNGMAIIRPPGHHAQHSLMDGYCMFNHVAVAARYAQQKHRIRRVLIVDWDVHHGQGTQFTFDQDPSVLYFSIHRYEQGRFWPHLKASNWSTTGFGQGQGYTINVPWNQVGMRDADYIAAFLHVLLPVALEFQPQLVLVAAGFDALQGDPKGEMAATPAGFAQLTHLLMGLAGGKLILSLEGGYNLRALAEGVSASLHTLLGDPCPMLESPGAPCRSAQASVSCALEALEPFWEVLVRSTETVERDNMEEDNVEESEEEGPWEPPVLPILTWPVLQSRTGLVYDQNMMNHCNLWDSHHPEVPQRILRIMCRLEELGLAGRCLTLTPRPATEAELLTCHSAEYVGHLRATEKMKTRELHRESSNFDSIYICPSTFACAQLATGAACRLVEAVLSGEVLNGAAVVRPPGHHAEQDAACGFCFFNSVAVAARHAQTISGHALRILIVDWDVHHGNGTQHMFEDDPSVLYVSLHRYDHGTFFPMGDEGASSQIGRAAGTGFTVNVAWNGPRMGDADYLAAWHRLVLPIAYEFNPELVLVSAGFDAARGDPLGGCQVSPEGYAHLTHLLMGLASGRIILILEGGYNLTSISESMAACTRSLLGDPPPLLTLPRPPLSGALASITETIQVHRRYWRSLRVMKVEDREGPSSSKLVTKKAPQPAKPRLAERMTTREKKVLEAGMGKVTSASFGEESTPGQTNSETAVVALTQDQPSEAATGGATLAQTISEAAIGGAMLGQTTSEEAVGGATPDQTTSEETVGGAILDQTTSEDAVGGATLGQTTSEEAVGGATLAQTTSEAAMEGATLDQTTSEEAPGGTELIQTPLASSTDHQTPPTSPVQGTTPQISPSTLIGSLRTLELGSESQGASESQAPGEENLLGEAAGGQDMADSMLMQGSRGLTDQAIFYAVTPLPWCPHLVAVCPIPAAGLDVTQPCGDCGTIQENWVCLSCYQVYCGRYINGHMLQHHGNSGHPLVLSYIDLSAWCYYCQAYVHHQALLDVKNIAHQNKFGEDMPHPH

[2] = target: Protein deacetylase HDAC6 (Homo sapiens) (UniProt Q9UBN7); details: at 10 µM; remark: listed apart in the source

COc1cccc2c1C(=O)c1c(O)c3c(c(O)c1C2=O)C[C@@](O)(/C(CO)=N/NC(=O)CCCCCN1C(=O)C=CC1=O)C[C@@H]3O[C@H]1C[C@H](N)[C@H](O)[C@H](C)O1
inhibition [1]: 26.7%

COc1cc(-c2ccc(/N=N/c3ccc4c(S(=O)(=O)O)cc(S(=O)(=O)O)c(N)c4c3O)c(OC)c2)ccc1/N=N/c1ccc2c(S(=O)(=O)O)cc(S(=O)(=O)O)c(N)c2c1O
inhibition [1]: 69.8%

O=C(NC1(c2ccccc2)CC1)c1c(CN2CCC(N3CCCCC3)CC2)c(-c2cccc(C(F)(F)F)c2)nc2cc(Br)ccc12
inhibition [1]: 35.2%

CCCCCCCCCCCCCCCC(=O)OCCC1CCN(CCCN2c3ccccc3Sc3ccc(S(=O)(=O)N(C)C)cc32)CC1
inhibition [1]: 9.91%

Cc1cc(C(=O)Nc2cccc(C(=O)Nc3cccc(C(F)(F)F)c3)c2)on1
inhibition [1]: 16.4%

Cc1cccc2c1CC[C@H](CN1CCC(c3c(Cl)cccc3Cl)CC1)C[C@@H]2O
inhibition [1]: -4.44%

CCOC(=O)CNC(=O)[C@@H]1CCCN1C(=O)Cc1ccccc1 (PhAc-Pro-Gly-OEt)
inhibition [1]: 4.19%

O=C(O)Cc1ccc(OCc2ccccc2)c(Cl)c1
inhibition [1]: -0.75%

CC(=O)N[C@H](C=O)[C@@H](O)[C@H](O)[C@H](O)CO
inhibition [1]: 19.4%

CN(C)c1nc(N)c(C(=O)Nc2cccnc2)nc1Cl
inhibition [1]: 100%

CSc1ccccc1OCC(O)CNC(C)C (centres undefined)
inhibition [1]: 8.76%

C[C@H](CCC(=O)O)[C@H]1CC[C@H]2[C@@H]3CC[C@@H]4C[C@H](O)CC[C@]4(C)[C@H]3CC[C@]12C
inhibition [1]: -5.26%

NC(=O)c1[nH]cnc1O
inhibition [1]: 3.67%

CCc1noc(C)c1-c1[nH]c2ccccc2c1C(O)CN(C)C (centres undefined)
inhibition [1]: 3.93%

OCCNC1CCCc2c1[nH]c1ccc(-c3ccccc3)cc21 (centres undefined)
inhibition [1]: 59.1%

NC(=O)c1nc(Nc2ccccc2)sc1NC(=O)C1CCCCC1
inhibition [1]: 11.1%

Cc1cc(C)nc(NS(=O)(=O)c2ccc(NC(=S)NC(=O)COc3ccc(Br)cc3Cl)cc2)n1
inhibition [1]: 19.5%

CN1c2c(oc(=O)n(-c3ccccn3)c2=O)-c2ccccc2S1(=O)=O
inhibition [1]: 16.6%

O=C1C(=Cc2cccnc2)C(=O)c2ccccc21
inhibition [1]: 27.6%

CCCC(CCC)C(=O)NCc1ccc2c(cnn2-c2ccccc2OC)c1
inhibition [1]: -9.99%

CS(=O)(=O)c1ccc(-c2cnc(N)c(C(=O)Nc3ccccc3)n2)cc1
inhibition [1]: 6.2%

COC(=O)c1ccc(N2CCN(C)CC2)c(NC(=O)c2cccc(OC)c2)c1
inhibition [1]: 5.02%

Cc1cccc(/C=N/Nc2cc(N3CCOCC3)n3nc(-c4ccncc4)cc3n2)c1
inhibition [1]: -1.46%

O=C1C=Cc2cc(Br)ccc2C1=O
inhibition [1]: 48.5%

Cn1cc(C(=O)c2cccc3ccccc23)cc1C(=O)O
inhibition [1]: 25%

Cc1cccc(C)c1NC(=O)CN1CCCCCC1
inhibition [1]: 16.5%

CC(C)(C)NCC(O)COc1cc(Cl)ccc1Cl (centres undefined)
inhibition [1]: 2.55%

NC(=O)Cc1cccc(C(=O)c2ccccc2)c1N
inhibition [1]: 48.4%

CC[N+](C)(CC)CCC[n+]1c(-c2ccccc2)c2cc(N)ccc2c2ccc(N)cc21
inhibition [1]: 60.2%

CCCN(CCC)C(=O)C(CCC(=O)OCCCN1CCN(CCOC(=O)Cc2c(C)n(C(=O)c3ccc(Cl)cc3)c3ccc(OC)cc23)CC1)NC(=O)c1ccccc1 (centres undefined)
inhibition [1]: -4.35%

Brc1cc2c(cc1[C@@H]1Nc3ccccc3[C@@H]3C=CC[C@@H]31)OCO2.Brc1cc2c(cc1[C@H]1Nc3ccccc3[C@H]3C=CC[C@H]31)OCO2
inhibition [1]: 2.38%

CCCCCCCCCC(=O)OCCN1CCN(CCCN2c3ccccc3Sc3ccc(C(F)(F)F)cc32)CC1
inhibition [1]: 1.38%

Cc1cccc(C(=O)O)c1O
inhibition [1]: 35.8%

Cc1nc(-c2cccnc2)sc1C(=O)Nc1ccccc1-c1cn2c(CN3CCOCC3)csc2n1
inhibition [1]: 11.9%

O=C(O)[C@@H](c1ccc(OCc2ccc3ccccc3n2)cc1)C1CCCC1
inhibition [1]: 93.6%

N=C(N)Nc1ccc(C(=O)Oc2ccc3cc(C(=N)N)ccc3c2)cc1
inhibition [1]: 29.9%

CC1=CC(=C(c2ccc(N)cc2)c2ccc(N)cc2)C=CC1=N
inhibition [1]: 57.5%

O=C(CNC(=O)c1ccc(Cl)cc1)NO
inhibition [1]: 42.6%

C=CC(=O)N1CCC[C@@H](n2c(=O)n(-c3ccc(Oc4ccccc4)cc3)c3c(N)ncnc32)C1
inhibition [1]: 9.93%

CCn1c(O)nnc1-c1ccc(Cl)cc1
inhibition [1]: 4.14%

C/C(=N\NC(=N)N)c1cc(NC(=O)CCCCCCCCC(=O)Nc2cc(/C(C)=N/NC(=N)N)cc(/C(C)=N/NC(=N)N)c2)cc(/C(C)=N/NC(=N)N)c1
inhibition [1]: 77.6%

O=C(O[C@@H]1C[C@@H]2C[C@H]3C[C@H](C1)N2CC3=O)c1c[nH]c2ccccc12
inhibition [1]: 61.3%

O=C(Oc1ccccc1)c1ccccc1O
inhibition [1]: 77.2%

OC[C@H]1O[C@H](O)C[C@@H](O)[C@@H]1O
inhibition [1]: -3.53%

COc1ccc(N(C(=O)Oc2c(C)cccc2C)c2ccnc(Nc3ccc(N4CCN(C)CC4)cc3)n2)c(OC)c1
inhibition [1]: 102%

COc1cc2c(cc1OC)CN(C(=O)/C=C/c1c(-c3ccccc3)n(C)c3ncccc13)CC2
inhibition [1]: 33.3%

CCOC(=O)c1ccc(-c2ccc(OC(=O)N(C)Cc3cccc(-c4ccncc4)c3)cc2)cc1
inhibition [1]: 5%

CC(C)Nc1nc2cc(Cl)c(Cl)cc2n1[C@H]1O[C@@H](CO)[C@H](O)[C@@H]1O
inhibition [1]: 82.2%

CC(C)CN(C[C@@H](OP(=O)(O)O)[C@H](Cc1ccccc1)NC(=O)O[C@H]1CCOC1)S(=O)(=O)c1ccc(N)cc1
inhibition [1]: 7.63%

O=C(COc1cccc2c(=O)[nH]ccc12)c1ccccc1
inhibition [1]: 65.9%

CCO[C@@H]1OC(=O)C[C@@H]1NC(=O)[C@@H]1CCCN1C(=O)[C@@H](NC(=O)c1ccc(N)c(Cl)c1)C(C)(C)C
inhibition [1]: 12.6%

COc1ccc(C(=O)Nc2c(Cl)cncc2Cl)cc1OC1CCCC1
inhibition [1]: 8.11%

O=C(Nc1cc(-c2ccccc2)nn1-c1ccccc1)c1ccc([N+](=O)[O-])cc1
inhibition [1]: 23%

CC(CN(C)C)CN1c2ccccc2Sc2ccc(C#N)cc21 (centres undefined)
inhibition [1]: 7.25%

O=C(Nc1ccccc1C(=O)Nc1ccc(CCO)cc1)c1ccc([N+](=O)[O-])cc1
inhibition [1]: 78.3%

CC1(C)CCC(C)(C)c2cc(Cn3cccn3)c(/C=C/c3ccc(C(=O)O)cc3)cc21
inhibition [1]: -7.51%

CC(C)c1cc(C(C)C)c(-c2csc(N(CCN(C)C)Cc3cccnc3)n2)c(C(C)C)c1
inhibition [1]: 1.94%

O=C1NC(=O)c2c1c1c3ccccc3n3c1c1c2c2ccccc2n1C1CCC3O1
inhibition [1]: 1.84%

NC(=S)N/N=C/c1coc2ccccc2c1=O
inhibition [1]: 54.7%

CCOC(=O)Nc1ccc2c(c1)N(C(=O)CCN(CC)CC)c1ccccc1S2
inhibition [1]: 14.5%

N[C@@H](CSCC(=O)O)C(=O)O
inhibition [1]: 17.8%

Nc1c(S(=O)(=O)O)cc(Nc2cccc3ccccc23)c2c1C(=O)c1ccccc1C2=O
inhibition [1]: 30.6%

O=C(O)CNC(=O)c1ccccc1I
inhibition [1]: 36.6%

CC(O)C(CO)NC(=O)C1CSSCC(NC(=O)C(N)Cc2ccccc2)C(=O)NC(Cc2ccccc2)C(=O)NC(Cc2c[nH]c3ccccc23)C(=O)NC(CCCCN)C(=O)NC(C(C)O)C(=O)N1 (centres undefined)
inhibition [1]: 19.6%

N[C@H](C(=O)O)[C@@H]1CC(Cl)=NO1
inhibition [1]: 2.38%

C[C@H]1C[C@@H]2[C@H]([C@@H](O)C[C@@]3(C)[C@H]2CC[C@]3(O)C(=O)COC(=O)CCC(=O)O)[C@@]2(C)C=CC(=O)C=C12
inhibition [1]: 27.4%

CCOC(=O)[C@@](C)(N)Cc1ccc(O)c(O)c1
inhibition [1]: 35%

COC(=O)C[C@@](O)(CCC(C)(C)O)C(=O)O[C@@H]1C(OC)=C[C@]23CCCN2CCc2cc4c(cc2[C@@H]13)OCO4
inhibition [1]: -1.89%

c1ccc(CCNc2nc(-c3ccccc3)cs2)cc1
inhibition [1]: 79.1%

CCCc1ccc(C(=O)O)cc1
inhibition [1]: 29.1%

Cc1cc(Nc2ncnc3ccc(-c4ccc(CNCCS(C)(=O)=O)o4)cc23)ccc1Oc1ccn2ncnc2c1
inhibition [1]: 2.93%

CN(C)CCOc1ccc(/C(=C(/CCCl)c2ccccc2)c2ccccc2)cc1
inhibition [1]: 33.5%

CC(C(=O)O)c1ccc(-c2ccccc2)c(F)c1 (racemic)
inhibition [1]: 13.4%

Cn1cc(-c2cc(Oc3cc(F)c(NC(=O)C4(C(=O)Nc5ccccc5)CC4)cc3F)ccn2)cn1
inhibition [1]: 13.7%

CN(C)c1ccc(C(=O)NCCCCCCC(=O)NO)cc1
inhibition [1]: 102%

C[C@@H](C(=O)O)c1ccc(-c2ccccc2)c(F)c1
inhibition [1]: 0.12%

OC[C@H]1O[C@H](O[C@H]2O[C@H](CO)[C@@H](O)[C@H](O)[C@H]2O)[C@H](O)[C@@H](O)[C@@H]1O
inhibition [1]: -9.27%

O=C(OCCN1CCOCC1)c1cccnc1Nc1cccc(C(F)(F)F)c1
inhibition [1]: 62%

HYALURONIC ACID, CHEMBL5314376
inhibition [2]: -9.36%

O=C(Nc1ccc(C(F)(F)F)cn1)N1CCN(c2ncccc2C(F)(F)F)CC1
inhibition [1]: -6.44%

O=C(Oc1cccc2cccnc12)c1ccccc1
inhibition [1]: 87.1%

O=[N+]([O-])c1ccc(Cl)c([N+](=O)[O-])c1
inhibition [1]: 15.2%

CCOC(=O)Nc1nc2ccccc2[nH]1
inhibition [1]: 34.2%

Cn1cc(-c2ccc(F)c(C(F)(F)F)c2)nc1C1CCN(c2ncnc3[nH]ncc23)CC1
inhibition [1]: 24%

CN/C(=N\S(=O)(=O)c1ccc(Cl)cc1)N1CC(c2ccccc2)C(c2ccc(Cl)cc2)=N1 (racemic)
inhibition [1]: 9.02%

COC(=O)[C@H](Cc1ccc([N+](=O)[O-])cc1)NC(=O)c1cccc2ccccc12
inhibition [1]: 10.5%

Cc1c(N)cccc1Cn1ccc(OCCc2cccs2)cc1=O
inhibition [1]: -7.53%

CC(C)OC(=O)CNC(=O)[C@H](CS)NC(=O)CC[C@H](N)C(=O)O
inhibition [1]: 45.1%

CC[C@H](C)[C@H]1O[C@]2(C=C[C@@H]1C)C[C@@H]1C[C@@H](C/C=C(\C)[C@@H](O[C@H]3C[C@H](OC)[C@@H](O[C@H]4C[C@H](OC)[C@@H](O)[C@H](C)O4)[C@H](C)O3)[C@@H](C)/C=C/C=C3\CO[C@@H]4[C@H](O)C(C)=C[C@@H](C(=O)O1)[C@]34O)O2
inhibition [1]: -4.72%
